Source: PubChem BioAssay (Tox21)
Records with an inconclusive call do not appear. The source made the active and inactive calls. Unless noted, calls follow the shape of the dose curve; as a rule, active = well fitted curve in the direction sought with a large enough effect in the repeat runs; inconclusive = weak or mixed curves; inactive = no such curve, though single readings can be large; an effect the other way counts as inactive or inconclusive.

Assays:
[1] = A CellTox Green Cytotoxicity Assay to monitor cytotoxicity in HepG2 cells - 0 hour (AID 1224882); also: nearly all actives have a fitted effect of over 35% in size
Outline: (§1)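 Real-time, homogeneous cytotoxicity readout: dead-cell DNA staining by CellTox Green in HepG2 monolayers, fluorescence measured at timed intervals up to 40 h of continuous compound exposure.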

[2] = A CellTox Green Cytotoxicity Assay to monitor cytotoxicity in HepG2 cells - 32 hour (AID 1224883); also: nearly all actives have a fitted effect of over 50% in size
Outline: as §1

[3] = A CellTox Green Cytotoxicity Assay to monitor cytotoxicity in HEK293 cells - 8 hour (AID 1224884); also: nearly all actives have a fitted effect of over 35% in size
Outline: (§2)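 Cytotoxicity was tracked continuously in HEK293 cells by a DNA-binding dye excluded from viable cells. Compounds were transferred in DMSO 5 h after seeding; fluorescence was recorded at intervals up to 40 h.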

[4] = qHTS RealTime-Glo MT Cell Viability Assay in HepG2 cells - 16 hour (AID 1224885); also: nearly all actives have a fitted effect of over 50% in size
Outline: (§3)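 Viability was tracked continuously by NanoLuc luminescence from prosubstrate reduced by living HepG2 cells, at successive time points over 40 h of compound exposure. Cells with reagent were preincubated 5 h at 37 °C before compound addition.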

[5] = qHTS RealTime-Glo MT Cell Viability Assay in HEK293 cells - 24 hour (AID 1224886); also: top concentration of the series differs between compounds; nearly all actives have a fitted effect of over 50% in size
Outline: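 Viability tracked continuously by luminescence as live cells reduce a prosubstrate for NanoLuc; HEK293 cells preincubated 5 h, compound-treated at 37 C, and read at 0, 8, 16, 24, 32 and 40 h.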

[6] = qHTS RealTime-Glo MT Cell Viability Assay in HEK293 cells - 8 hour (AID 1224887); also: top concentration of the series differs between compounds; nearly all actives have a fitted effect of over 50% in size
Outline: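 Nonlytic bioluminescent viability monitoring. HEK293 at 600 cells/well with reagent; 5 h settle; compound transfer by pintool; plates held at 37 C and read at set time points.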

[7] = A CellTox Green Cytotoxicity Assay to monitor cytotoxicity in HEK293 cells - 16 hour (AID 1224888); also: nearly all actives have a fitted effect of over 35% in size
Outline: as §2

[8] = qHTS RealTime-Glo MT Cell Viability Assay in HepG2 cells - 0 hour (AID 1224889); also: nearly all actives have a fitted effect of over 50% in size
Outline: as §3

[9] = A CellTox Green Cytotoxicity Assay to monitor cytotoxicity in HepG2 cells - 8 hour (AID 1224890); also: nearly all actives have a fitted effect of over 45% in size
Outline: as §1

[10] = qHTS assay to identify small molecule antagonists of the estrogen receptor alpha (ER-alpha) signaling pathway using the BG1 cell line in the presence of 0.1 nM 17-beta-estradiol - cell viability counter screen (AID 1259241); also: nearly all actives have a fitted effect of over 40% in size
Outline: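 VM7Luc4E2, 4,000 cells/well, phenol red-free medium + 10% charcoal-stripped FBS; 24 hr plating; cpd + 0.1 nM E2 final, 22 hr 37C/5% CO2; CellTiter-Fluor 30 min, fluorescence.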

[11] = qHTS assay to identify small molecule antagonists of the androgen receptor (AR) signaling pathway using the MDA cell line in the presence of 0.5 nM R1881 - cell viability counter screen (AID 1259242); also: nearly all actives have a fitted effect of over 45% in size
Outline: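 Cytotoxicity toward MDA-kb2 cells is measured by CellTiter-Fluor live-cell protease fluorescence after 16 hr compound exposure at 37C in the presence of 0.5 nM R1881 stimulator.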

[12] = target: Estrogen receptor (Homo sapiens) (UniProt P03372); test: qHTS assay to identify small molecule antagonists of the estrogen receptor alpha (ER-alpha) signaling pathway using the BG1 cell line in the presence of 0.1 nM 17-beta-estradiol (AID 1259244); also: nearly all actives have a fitted effect of over 50% in size
Outline: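 After 5 days in hormone-depleted medium (charcoal-stripped serum, no phenol red), VM7Luc4E2 cells were seeded, incubated 24 h, then co-treated with compound and 0.1 nM (final) estradiol for 22 h before luminescence detection.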

[13] = qHTS assay to identify small molecule HDAC inhibitors (AID 1259364); also: top concentration of the series differs between compounds; nearly all actives have a fitted effect of over 45% in size
Outline: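 Homogeneous cell-based luminescent assay of endogenous class I/II HDAC activity; HCT-116 cells, 2 h compound exposure, 30 min HDAC-Glo development at RT.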

[14] = qHTS assay to identify small molecule HDAC inhibitors - cell viability counter screen (AID 1259365)
Outline: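 Luminescence from CellTiter-Glo, developed 30min at room temperature, reports viability of wild-type HCT-116 cells treated 2hr with compounds at 37 C and 5% CO2 after overnight plating.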

[15] = qHTS assay to identify small molecule agonists of the sonic hedgehog signaling (Shh) pathway - cell viability counter screen (AID 1259366); also: nearly all actives have a fitted effect of over 50% in size
Outline: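 Cytotoxicity counter screen run in the same wells as the Shh reporter assay. NIH/3T3 cells carrying a Gli1 response element–driven luciferase were treated with DMSO-dissolved compounds for 24hr, and live-cell protease activity was measured with CellTiter-Fluor.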

[16] = qHTS assay to identify small molecule antagonists of the sonic hedgehog signaling (Shh) pathway - cell viability counter screen (AID 1259367); also: nearly all actives have a fitted effect of over 55% in size
Outline: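 Seed 3T3 Gli1-Luc cells at 2,000 per well; incubate 4 hr; add compound in DMSO, then conditioned medium; incubate at 37C with 5% CO2; add CellTiter-Fluor after 23 hr; read fluorescence 1 hr later.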

[17] = qHTS assay to identify small molecule agonists of the sonic hedgehog signaling (Shh) pathway (AID 1259368; calls by dose curve;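 also: NIH/3T3-derived 3T3Gli1-Luc cells carrying a stable Gli1-driven firefly luciferase reporter; series mostly up to about 92 µM; nearly all actives have a fitted effect of over 15% in size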)
Outline: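 Steps: seed 3T3 Gli1-Luc cells, incubate 4 hr at 37 C, pin-transfer compounds in DMSO alongside a positive control, incubate 24 hr, add luciferase detection reagent, wait 30 min at room temperature, read luminescence.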

[18] = qHTS assay to identify small molecule antagonists of the sonic hedgehog signaling (Shh) pathway (AID 1259369; calls by dose curve; also: nearly all actives have a fitted effect of over 45% in size)
Outline: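 Inhibition of Shh signalling is measured as reduced Gli1-response-element firefly luciferase output in an NIH/3T3-derived stable reporter clone stimulated with conditioned medium for 24hr.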

[19] = qHTS assay to identify small molecule phospholipidosis (PLD) inducers (AID 1259344; active = well fitted curve in the direction sought with a large enough effect; an effect the other way counts as inactive or inconclusive)
Outline: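 Quantitative HTS in HepG2: compound plus LipidTOX Red dye for 24 h, paraformaldehyde fixation with Hoechst 33342, widefield high-content imaging; amiodarone as positive and DMSO as negative control.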
% is scaled to controls: 0 for no effect and ±100 for the full control effect.

Sequence of Estrogen receptor (Homo sapiens) (P03372 whole entry, looked up): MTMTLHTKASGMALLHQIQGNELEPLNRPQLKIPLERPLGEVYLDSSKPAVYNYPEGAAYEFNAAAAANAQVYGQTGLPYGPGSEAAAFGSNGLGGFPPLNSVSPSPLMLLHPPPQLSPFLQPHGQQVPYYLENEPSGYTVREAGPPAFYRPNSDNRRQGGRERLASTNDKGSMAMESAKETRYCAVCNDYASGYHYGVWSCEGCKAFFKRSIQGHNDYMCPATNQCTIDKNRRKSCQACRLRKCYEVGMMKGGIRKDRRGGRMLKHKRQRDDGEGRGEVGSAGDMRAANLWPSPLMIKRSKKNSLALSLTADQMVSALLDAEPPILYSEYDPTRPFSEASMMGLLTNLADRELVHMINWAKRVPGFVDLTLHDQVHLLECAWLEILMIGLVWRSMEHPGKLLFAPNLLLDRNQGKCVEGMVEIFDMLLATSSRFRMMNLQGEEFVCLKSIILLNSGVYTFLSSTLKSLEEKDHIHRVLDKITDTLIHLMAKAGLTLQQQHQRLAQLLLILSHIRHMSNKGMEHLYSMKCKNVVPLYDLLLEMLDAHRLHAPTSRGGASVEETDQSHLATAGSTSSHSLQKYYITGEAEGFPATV

CC(C)c1ccc(C(C)C)cc1
inactive: Potency [1] | Potency [2] | Potency [3] | Potency [4] | Potency [5] | Potency [6] | Potency [7] | Potency [8] | Potency [9] | Potency [10] | Potency [11] | Potency [12] | Potency [13] | Potency [14] | Potency [15] | Potency [16] | Potency [17] | Potency [18]

CC(=O)CC(=O)N(C)C
inactive: Potency [1] | Potency [2] | Potency [3] | Potency [4] | Potency [5] | Potency [6] | Potency [7] | Potency [8] | Potency [9] | Potency [10] | Potency [11] | Potency [12] | Potency [13] | Potency [14] | Potency [15] | Potency [16] | Potency [17] | Potency [18]

OB(O)O
inactive: Potency [1] | Potency [2] | Potency [3] | Potency [4] | Potency [5] | Potency [6] | Potency [7] | Potency [8] | Potency [9] | Potency [10] | Potency [11] | Potency [12] | outcome [19] | Potency [13] | Potency [14] | Potency [15] | Potency [16] | Potency [17] | Potency [18]

O=C(O)C1=NN(c2ccc(S(=O)(=O)O)cc2)C(=O)C1
inactive: Potency [1] | Potency [2] | Potency [3] | Potency [4] | Potency [5] | Potency [6] | Potency [7] | Potency [8] | Potency [9] | Potency [10] | Potency [11] | Potency [12] | Potency [13] | Potency [14] | Potency [15] | Potency [16] | Potency [17] | Potency [18]

CCOC(=O)c1ccc(O)cc1
inactive: Potency [1] | Potency [2] | Potency [3] | Potency [4] | Potency [5] | Potency [6] | Potency [7] | Potency [8] | Potency [9] | Potency [10] | Potency [11] | Potency [12] | outcome [19] | Potency [13] | Potency [15] | Potency [16] | Potency [17] | Potency [18]

C[Si](C)(C)N[Si](C)(C)C
inactive: Potency [1] | Potency [2] | Potency [3] | Potency [4] | Potency [5] | Potency [6] | Potency [7] | Potency [8] | Potency [9] | Potency [10] | Potency [11] | Potency [12] | Potency [13] | Potency [15] | Potency [16] | Potency [17] | Potency [18]

CCCCCCCCCCCC(=O)N(C)CC(=O)O
inactive: Potency [1] | cytotoxicity increase [2] 2.96% [at 6.97 µM] | Potency [3] | Potency [4] | Potency [5] | Potency [6] | Potency [7] | Potency [8] | Potency [9] | Potency [10] | Potency [11] | Potency [12] | Potency [13] | Potency [15] | Potency [16] | Potency [17] | Potency [18]
